Data as given in PubChem BioAssay.
Unmarked numbers belong to inactive results. For some assays here: Measured potencies and affinities stand elsewhere. The source made the active and inactive calls. Unless noted, the rule behind the calls is not given here.

Experiments:
[1] = antimalarial activity against Dd2 strain (AID 2302;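 active = growth inhibition above 50% at the single 2 µM test dose, taken to imply half-maximal potency below 2 µM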;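 note: 0% = DMSO untreated growth and 100% = chloroquine plus artemisinin killed control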); conditions: P. falciparum Dd2 in RBCs, LDH growth readout, 72 h; at 2 µM; active compounds read high
[2] = HepG2 cytotoxicity, primary screen, cytotoxicity control for P. falciparum antimalarial project, cell-based, ATP luminescence (AID 2303;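 active = inhibition above 50%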;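 note: 0% = DMSO wells and 100% = digitonin-killed cells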); conditions: HepG2 viability, 24-48 h, at 10 µM, active compounds read high
[3] = target: L-lactate dehydrogenase (Plasmodium falciparum (isolate CDC / Honduras)) (UniProt Q27743); assay: PfLDH activity inhibition – cell lysate, 3D7 strain, counter-screen for P. falciparum growth inhibition project (AID 2304);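 note: 0% = vehicle and 100% = reference inhibitor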; conditions: P. falciparum 3D7 crude extract, LDH APAD/NBT absorbance; at 2 µM; active compounds read high
L-lactate dehydrogenase (Plasmodium falciparum (isolate CDC / Honduras)), sequence (Q27743 whole entry, looked up): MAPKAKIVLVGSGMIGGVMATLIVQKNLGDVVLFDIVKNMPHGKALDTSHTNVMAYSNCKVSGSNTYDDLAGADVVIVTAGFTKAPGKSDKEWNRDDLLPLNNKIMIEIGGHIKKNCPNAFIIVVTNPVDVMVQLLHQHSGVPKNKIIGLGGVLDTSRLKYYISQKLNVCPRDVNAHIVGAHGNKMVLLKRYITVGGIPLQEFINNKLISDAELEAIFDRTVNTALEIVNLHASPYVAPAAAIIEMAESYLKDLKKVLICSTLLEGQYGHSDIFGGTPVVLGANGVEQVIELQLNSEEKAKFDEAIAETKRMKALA

[4] = inhibition of 3D7 malaria parasite growth – strain 3D7 (AID 2306);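 note: 0% = DMSO wells and 100% = chloroquine plus artemisinin control wells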; conditions: P. falciparum 3D7 erythrocytic growth, LDH absorbance, 72 h; at 2 µM; active compounds read high
[5] = target: Calcium-dependent protein kinase 1 (Plasmodium falciparum (isolate 3D7)) (UniProt P62344); assay: PfCDPK1 kinase inhibitors, biochemical, TCAMS library (AID 1159585; cut-off not given, nearly all actives have IC50 up to about 0.98 µM;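 note: inhibitors leave more ATP so luminescence rises with inhibition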); conditions: recombinant PfCDPK1, Kinase-Glo ATP depletion luminescence
Calcium-dependent protein kinase 1 (Plasmodium falciparum (isolate 3D7)), sequence (P62344 whole entry, looked up): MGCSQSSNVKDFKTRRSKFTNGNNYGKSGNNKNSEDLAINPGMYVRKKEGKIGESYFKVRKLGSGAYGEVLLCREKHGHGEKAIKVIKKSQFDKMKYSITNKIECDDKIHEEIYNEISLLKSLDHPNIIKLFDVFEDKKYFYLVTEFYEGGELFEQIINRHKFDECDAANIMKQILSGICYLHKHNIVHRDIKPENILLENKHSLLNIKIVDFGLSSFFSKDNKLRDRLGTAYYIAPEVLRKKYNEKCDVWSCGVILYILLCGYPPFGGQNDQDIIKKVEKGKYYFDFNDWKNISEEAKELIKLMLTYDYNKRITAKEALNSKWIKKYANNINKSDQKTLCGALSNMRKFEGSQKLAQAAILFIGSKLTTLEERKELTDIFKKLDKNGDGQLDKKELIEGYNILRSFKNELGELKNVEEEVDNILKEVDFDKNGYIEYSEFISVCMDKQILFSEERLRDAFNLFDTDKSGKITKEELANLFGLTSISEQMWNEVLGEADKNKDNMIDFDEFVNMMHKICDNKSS

[6] = target: Plasmodium falciparum protein kinase 6 (PK6, PF3D7_1337100) (UniProt Q8IDW1); assay: PfPK6 kinase inhibitors, biochemical, TCAMS library (AID 1159586); conditions: recombinant PfPK6, Kinase-Glo ATP depletion luminescence
Plasmodium falciparum protein kinase 6 (PK6, PF3D7_1337100), sequence (Q8IDW1 1-305): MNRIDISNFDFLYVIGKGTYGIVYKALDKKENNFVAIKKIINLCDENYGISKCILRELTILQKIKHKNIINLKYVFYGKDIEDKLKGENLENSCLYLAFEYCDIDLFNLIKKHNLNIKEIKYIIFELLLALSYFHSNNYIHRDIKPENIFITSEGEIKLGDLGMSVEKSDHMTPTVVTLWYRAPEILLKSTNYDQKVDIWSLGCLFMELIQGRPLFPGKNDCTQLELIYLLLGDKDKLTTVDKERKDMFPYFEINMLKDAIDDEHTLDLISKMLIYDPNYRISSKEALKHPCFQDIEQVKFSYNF

[7] = target: Protein kinase 7 (PK7), Plasmodium falciparum 3D7 (PF3D7_0213400) (UniProt Q7YTF7); assay: inhibition of Plasmodium PK7 catalytic activity – biochemical, TCAMS antimalarial set, Kinase-Glo luminescence (AID 1159587); conditions: recombinant PfPK7, Kinase-Glo ATP depletion luminescence
Protein kinase 7 (PK7), Plasmodium falciparum 3D7 (PF3D7_0213400), sequence (Q7YTF7 1-343): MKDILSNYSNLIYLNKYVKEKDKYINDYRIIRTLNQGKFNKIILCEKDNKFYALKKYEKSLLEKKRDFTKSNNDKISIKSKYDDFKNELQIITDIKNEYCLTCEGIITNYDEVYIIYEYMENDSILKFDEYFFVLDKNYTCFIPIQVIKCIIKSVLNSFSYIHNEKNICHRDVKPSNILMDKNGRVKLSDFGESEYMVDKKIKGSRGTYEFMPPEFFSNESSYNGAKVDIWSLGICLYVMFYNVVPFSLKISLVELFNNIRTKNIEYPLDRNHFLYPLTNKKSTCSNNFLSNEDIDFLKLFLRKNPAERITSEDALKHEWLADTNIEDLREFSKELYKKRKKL

[8] = target: Calcium-dependent protein kinase 4 (Plasmodium falciparum (isolate 3D7)) (UniProt Q8IBS5); assay: PfCDPK4 kinase inhibitors, biochemical, TCAMS library (AID 1159588; cut-off not given, nearly all actives have IC50 up to about 0.91 µM); conditions: recombinant PfCDPK4, Kinase-Glo ATP depletion luminescence
Calcium-dependent protein kinase 4 (Plasmodium falciparum (isolate 3D7)), sequence (Q8IBS5 whole entry, looked up): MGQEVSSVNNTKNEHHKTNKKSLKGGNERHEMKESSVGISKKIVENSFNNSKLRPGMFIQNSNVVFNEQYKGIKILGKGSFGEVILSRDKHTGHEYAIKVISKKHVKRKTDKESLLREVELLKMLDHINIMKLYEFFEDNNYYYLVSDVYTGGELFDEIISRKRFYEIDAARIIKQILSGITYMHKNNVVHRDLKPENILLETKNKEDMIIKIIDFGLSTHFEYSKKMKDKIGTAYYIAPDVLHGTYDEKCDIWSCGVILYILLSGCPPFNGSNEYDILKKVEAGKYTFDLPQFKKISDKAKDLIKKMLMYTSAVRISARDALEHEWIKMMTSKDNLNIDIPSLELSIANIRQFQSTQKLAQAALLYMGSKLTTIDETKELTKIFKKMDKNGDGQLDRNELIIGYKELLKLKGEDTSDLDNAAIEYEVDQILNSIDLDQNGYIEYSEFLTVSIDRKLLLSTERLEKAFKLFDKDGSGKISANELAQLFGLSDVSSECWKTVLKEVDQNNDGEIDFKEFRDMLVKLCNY

SMILES | growth inhibition [1] | inhibition [2] | inhibition [3] | growth inhibition [4] | outcome [5] | outcome [6] | outcome [7] | outcome [8]
Cc1cccc2[nH]c(-c3ccc(-c4cccc(NC(=O)NCc5cccc(F)c5)c4)s3)nc12 | 8% | 24% | -2% | 88% (active) | inactive | inactive | inactive | inactive
COc1ccc2nccc([C@@H](O)CN3CCC(NCc4cc5cccc(OC)c5o4)CC3)c2c1 | 81% (active) | 10% | -8% | 99% (active) | inactive | inactive | inactive | inactive
CNC(=O)c1[nH]c(-c2ccccc2)nc1NC(C)=O | -2% | -3% | -2% | 100% (active) | inactive | inactive | inactive | inactive
COc1cc2nc(NCC3CCN(C(=O)c4ccc(-c5ccc(C(=O)N(C)C)cc5C)cc4)CC3)nc(N)c2cc1OC | 34% | 2% | 1% | 101% (active) | inactive | inactive | inactive | inactive
COc1cc2c(cc1OC)CN(CCCCNC(=O)c1ccc(NC(=O)c3cc(Cl)cc(Cl)c3)cc1)CC2 | 75% (active) | 19% | -6% | 99% (active) | inactive | inactive | inactive | inactive
CCN(CC)CCNC(=O)/C(=C/C=C/c1cc2cc(Cl)c(Cl)cc2[nH]1)OC | 31% | 30% | -4% | 88% (active) | inactive | inactive | inactive | inactive
COc1ccccc1NC(=O)OC(COc1ccc(N)cc1)CN1CC=C(c2ccccc2)CC1 (stereo not given) | 81% (active) | 16% | 3% | 90% (active) | inactive | inactive | inactive | inactive
CC(C)CCN1C(=O)C(NC(=O)Oc2ccccc2)C(=O)N(CC23CC4CC(CC(C4)C2)C3)c2ccccc21 (stereo not given) | 4% | 3% | 0% | 95% (active) | inactive | inactive | inactive | inactive
CON=Cc1sc(CNCCCNc2cc(=O)c3ccccc3[nH]2)c(C)c1Br | 63% (active) | -8% | -1% | 96% (active) | inactive | inactive | inactive | inactive
CCC(C)NS(=O)(=O)c1ccc2nc(Nc3cccc(SC)c3)n(C(C)C(C)C)c2c1 (stereo not given) | 70% (active) | -1% | 2% | 94% (active) | inactive | inactive | inactive | inactive
COc1ccc(CNCc2cccc(-c3ccc(-c4nc5ccccc5[nH]4)cc3)c2)cc1 | 60% (active) | 22% | 2% | 101% (active) | inactive | inactive | inactive | inactive
CC[C@H](C)CNC(=O)c1cncc(-c2ccc(CN3CCC(N4CCCC4)CC3)cc2)c1 | 100% (active) | -8% | 3% | 101% (active) | inactive | inactive | inactive | inactive
Cc1cc(N[C@@H](Cc2ccccc2)C(=O)NC2CCCC2)nc(NCCCOC(C)C)n1 | 43% | -4% | -3% | 92% (active) | inactive | inactive | inactive | inactive
COc1ccc(CC(C)CON2C(N)=NC(N)=NC2(C)C)cc1 (stereo not given) | 96% (active) | 59% (active) | -9% | 94% (active) | inactive | inactive | inactive | inactive
COc1cc(Nc2nccc(N3CCC(NC(=O)C4COc5ccccc5O4)C3)n2)cc(OC)c1OC (stereo not given) | 58% (active) | 5% | 5% | 90% (active) | inactive | inactive | inactive | inactive
O=C(c1cc2ccccc2o1)N1CCc2cc3nccc(N4CCN5CCC[C@H]5C4)c3cc21 | 101% (active) | 62% (active) | 2% | 99% (active) | inactive | inactive | inactive | inactive
O=C(Nc1ccc(N2CCN(Cc3ccccc3Cl)CC2)cc1)c1ccc([N+](=O)[O-])o1 | 67% (active) | 100% (active) | -4% | 91% (active) | inactive | inactive | inactive | inactive
Cc1cccc(-c2nn(-c3ccccc3)c3[nH]c(=O)c(CN4CCSCC4)cc23)c1 | 98% (active) | -3% | 0% | 98% (active) | inactive | inactive | inactive | inactive
Cc1c(C(=O)NCc2ccncc2)sc2nc(-c3cccc([N+](=O)[O-])c3)cn12 | 29% | 18% | -2% | 97% (active) | inactive | inactive | inactive | inactive
CC(C)(C)c1ccc(-c2csc(NC(=O)CC(c3ccccc3)c3ccccc3)n2)cc1 | 64% (active) | 3% | -6% | 86% (active) | inactive | inactive | inactive | inactive

SMILES | growth inhibition [1] | inhibition [2] | inhibition [3] | growth inhibition [4] | outcome [5] | outcome [6] | outcome [7] | outcome [8]
O=C(Nc1cccc(-c2nc3ccccc3s2)c1)c1ccccc1[N+](=O)[O-] | 9% | 0% | 0% | 85% (active) | inactive | inactive | inactive | inactive
COc1cc(Nc2nccc(N3CCC(NC(=O)c4cccc(NC(C)=O)c4)C3)n2)cc(OC)c1OC (stereo not given) | 68% (active) | 9% | -6% | 98% (active) | inactive | inactive | inactive | inactive
COCC(C)n1c(C)cc(C(=O)CSc2nnc(Nc3ccccc3)s2)c1C (stereo not given) | 98% (active) | -5% | -6% | 97% (active) | inactive | inactive | inactive | inactive
Cc1cc(NC(=O)Nc2cccc(C#N)c2)c2ccccc2n1 | 82% (active) | 17% | -1% | 100% (active) | inactive | inactive | inactive | inactive
COc1nc2c(N3CCN(CCNCc4ccc5c(n4)NC(=O)CS5)CC3)ccnc2cc1F | 96% (active) | 18% | -6% | 101% (active) | inactive | inactive | inactive | inactive
COc1ccc(CN2CCN(CCCCNC(=O)c3ccc(NC(=O)c4ccc(Cl)cc4)cc3)CC2)c(OC)c1 | 0% | 25% | -6% | 94% (active) | inactive | inactive | inactive | inactive
Cc1ccc(-c2cc(C(=O)Nc3ccc(S(=O)(=O)N4CCCCC4)cc3)[nH]n2)c(O)c1 | 92% (active) | 6% | -5% | 97% (active) | inactive | inactive | inactive | inactive
CN1CCCN(Cc2cccc(-c3cccc(NC(=O)c4cccc(C#N)c4)c3)c2)CC1 | 33% | 18% | 2% | 95% (active) | inactive | inactive | inactive | inactive
COc1c(C=NNc2nc(Nc3ccccc3)nc(Nc3ccccc3)n2)ccc(Br)c1O | 37% | 63% (active) | 5% | 98% (active) | inactive | inactive | inactive | inactive
COc1ccc(CNC(=O)c2cc3c(=O)n4ccccc4nc3n(CCc3ccccc3)c2=N)cc1 | 22% | 26% | -4% | 99% (active) | inactive | inactive | inactive | inactive
Nc1cc(-c2ccc3c(N)nccc3c2)ccc1Cl | 4% | 1% | -2% | 91% (active) | inactive | inactive | inactive | inactive
CCN(CC)Cc1cccc(-c2cc3c(-c4ccc(C(=O)O)c(C(C)C)c4)ccnc3[nH]2)c1OC | 99% (active) | 57% (active) | -2% | 99% (active) | inactive | inactive | inactive | inactive
COc1cc(OC)c(NC(=O)COc2ccc(C)cc2)cc1Cl | 90% (active) | -7% | 3% | 86% (active) | inactive | inactive | inactive | inactive
Fc1cc(Cl)ccc1Nc1ccnc2cc(-c3scnc3CNCCN3CCOCC3)ccc12 | 84% (active) | -7% | -2% | 99% (active) | inactive | inactive | inactive | inactive
CN(C)CCCc1cc(NC(=O)Nc2cccc(Cl)c2Cl)ccc1I | 45% | 12% | 1% | 102% (active) | inactive | inactive | inactive | inactive
CCNc1c2ccc(Cl)cc2nc2ccc(OC)cc12 | 100% (active) | 16% | 0% | 99% (active) | inactive | inactive | inactive | inactive
Oc1ccc2[nH]c(-c3cccc(F)c3)nc2c1CN1CCC(O)(c2ccccc2)CC1 | 72% (active) | 21% | -1% | 97% (active) | inactive | inactive | inactive | inactive
Cc1cc(Nc2c(C(N)=O)cnc3cc(-c4ccoc4)ccc23)ccc1N1CCN(C)CC1 | 100% (active) | 7% | 1% | 101% (active) | inactive | inactive | inactive | inactive
O=C(CCc1cnc[nH]1)Nc1cccc(-c2cccc(-c3nc4ccccc4[nH]3)c2)c1 | 25% | 8% | 3% | 101% (active) | inactive | inactive | inactive | inactive
O=C(Nc1ccccc1)N(Cc1ccc(-c2cccc(CNCc3ccc4c(c3)OCO4)c2)cc1)C1CCN(Cc2ccccc2)CC1 | 65% (active) | 29% | -1% | 100% (active) | inactive | inactive | inactive | inactive
